# Assay outcomes from PubChem BioAssay.
# A selection: hits, their analogues and other compounds. The true share with any hit is near 1.2%.
# Avidin fluor: green autofluorescence of compounds with avidin beads – biophysical, 488/530 nm, flow cytometry, artefact control, profiling panel; compound fluorescence 488/530 nm; stronger effect = higher value; fluorescence (KMESF) at 10 µM; hit rate 0.38% among 220,000; AID 1775, 2009; in the data active = fluorescence above about 47
# RGS8-Gao: RGS8-Galphao binding modulators, primary screen, biochemical, multiplexed bead flow cytometry. actives lie on both sides. response (percent of control binding), % at 10 µM. hit rate 0.34% among 220,000; in the data active = response below about 60% or above about 140%; inactive = in between;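 note: Galphao activated as the GDP aluminium fluoride complex binding bead-coupled RGS8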
# Target sequence (P09471 whole entry, looked up): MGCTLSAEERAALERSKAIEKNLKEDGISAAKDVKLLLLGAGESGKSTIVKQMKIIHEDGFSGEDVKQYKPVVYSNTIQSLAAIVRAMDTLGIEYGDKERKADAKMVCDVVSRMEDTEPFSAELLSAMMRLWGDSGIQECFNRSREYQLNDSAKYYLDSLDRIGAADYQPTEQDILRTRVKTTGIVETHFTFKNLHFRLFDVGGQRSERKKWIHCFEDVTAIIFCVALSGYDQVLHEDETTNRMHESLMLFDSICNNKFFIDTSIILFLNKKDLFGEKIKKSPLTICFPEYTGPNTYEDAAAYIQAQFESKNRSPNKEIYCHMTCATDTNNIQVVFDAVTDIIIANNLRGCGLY
# RGS16-Gao HTS: modulators of RGS16 binding to Galphao, primary screen, biochemical, human proteins, multiplexed bead flow cytometry; AID 1441, 2008; hit rate 0.38% among 220,000; bead-based flow cytometry RGS16-Galphao binding, fluorescence; actives lie on both sides; binding response (% of control), % at 10 µM;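 note: Galphao activated by GDP with aluminum fluoride before binding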
# GSH fluor: compound fluorescence on glutathione beads, profiling panel, artefact control, biophysical, 488/530 nm, flow cytometry; GSH beads flow cytometry, compound fluorescence 488/530 nm; stronger effect = higher value; fluorescence (KMESF) at 10 µM; hit rate 0.25% among 190,000; AID 1776, 2009; in the data active = fluorescence above about 89;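 note: glutathione beads carrying GST-tagged Bcl family fusion proteins plus one bare bead set; values are compound well signal with DMSO vehicle wells as background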
# RGS4-Gao reg: modulators of RGS4 binding to Galphao, primary screen, biochemical, multiplexed bead flow cytometry; Guanine nucleotide-binding protein G(o) subunit alpha (Homo sapiens), P09471; actives lie on both sides; binding response (% of control), % at 10 µM; hit rate 0.33% among 220,000; AID 1415, 2008; in the data active = binding response below about 49% or above about 150%; inactive = in between;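 note: fluorescent Galphao activated with aluminum fluoride binding bead-coupled RGS4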
# RGS7-Gao reg: RGS7-Galphao binding modulators, primary screen, biochemical, multiplexed bead flow cytometry; AID 1439, 2008; actives lie on both sides; Guanine nucleotide-binding protein G(o) subunit alpha (Homo sapiens), P09471; binding response (% of control), % at 10 µM; hit rate 0.35% among 220,000; in the data active = binding response below about 49% or above about 150%;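 note: fluorescent Galphao held in activated GDP-AlF4 state binding bead-coupled RGS7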
# RGS4-Gao HTS: modulators of RGS–Galpha-o binding, primary screen, biochemical, multiplexed beads, flow cytometry, RGS4/7/8/16/19; hit rate 99% among 1,600; multiplexed bead flow cytometry; AID 1504, 2009; RGS4–Galpha-o binding response, % at 10 µM; shares compounds with RGS16-Gao HTS;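 note: fluorescently labeled Galpha-o bound to GDP with aluminium fluoride binding biotinylated RGS beads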
# Biotin-avidin: disruption of biotin probe capture by avidin, counter-screen for RGS protein interaction modulators, biochemical, flow cytometry, bead-based. shares compounds with RGS16-Gao HTS. inhibition, % at 10 µM. streptavidin beads, fluorescein-biotin binding. 1,700 tested, under 10 active;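 active = inhibition above 50%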;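 note: median green fluorescence of gated singlet beads compared with DMSO control wells; 0% = DMSO wells and 100% = complete loss of bead fluorescence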
# RGS8-Gao confirm: RGS8-Galphao binding modulators, confirmation, biochemical, multiplexed bead flow cytometry, single concentration; shares compounds with RGS16-Gao HTS; bead-based flow cytometry RGS8-Galphao binding, fluorescence; actives lie on both sides; binding response (% of control), % at 10 µM; hit rate 3% among 1,700; AID 1836, 2009; in the data active = binding response below about 72% or above about 130%; inactive = in between;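 note: Galphao activated as GDP AlF4 complex before binding bead RGS8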
# RGS7-Gao single: RGS7-Galphao binding modulators, confirmation, biochemical, multiplexed bead flow cytometry, single concentration; shares compounds with RGS16-Gao HTS; bead-based flow cytometry RGS7-Galphao binding; actives lie on both sides; response (percent of control binding), % at 10 µM; hit rate 7.8% among 1,700; in the data active = response below about 75% or above about 130%; inactive = in between;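 note: fluorescent Galphao activated with GDP and aluminum fluoride binding bead-coupled RGS7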
# RGS16-Gao single: modulators of RGS16-Galphao protein binding, confirmation, biochemical, single concentration, multiplexed bead flow cytometry | shares compounds with RGS16-Gao HTS | bead-based flow cytometry; actives lie on both sides | AID 1838, 2009 | response (% of control binding), % at 10 µM | hit rate 4% among 1,700; in the data active = response below about 74% or above about 130%; inactive = in between;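 note: Galphao activated as the GDP aluminium fluoride complex binding bead-coupled RGS16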
# RGS4-Gao single: modulators of RGS4-Galphao protein binding, confirmation, biochemical, single concentration, multiplexed bead flow cytometry | shares compounds with RGS16-Gao HTS | hit rate 4% among 1,700 | binding response (% of control), % at 10 µM | actives lie on both sides | AID 1840, 2009; in the data active = binding response below about 74% or above about 130%; inactive = in between
# RGS19-Gao conf: regulators of RGS19-Galphao binding, confirmation, biochemical, single point, multiplexed bead flow cytometry; hit rate 5% among 1,700; bead-based flow cytometry RGS19-Galphao binding; actives lie on both sides; response (percent of control binding), % at 10 µM; shares compounds with RGS16-Gao HTS; in the data active = response below about 50% or above about 160%; inactive = in between;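 note: 100% = no compound control and 0% = blank background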
# An asterisk follows results filed as active; ? = inconclusive; . = not tested or not shown; [ ] = remark or other dose. Unless noted, the rule behind the calls is not given here.
SMILES,Avidin fluor,RGS8-Gao,RGS16-Gao HTS,GSH fluor,RGS4-Gao reg,RGS7-Gao reg,RGS4-Gao HTS,Biotin-avidin,RGS8-Gao confirm,RGS7-Gao single,RGS16-Gao single,RGS4-Gao single,RGS19-Gao conf
COC(=O)c1ccccc1NC(=O)/C=C/C(=O)O,8,86,34*,13,87,96,87*,-2,101,102,101,101,94
Cc1nc(NC(=O)COC(=O)C2=NNC(=O)CC2)c(Cl)cc1Cl,13,100,99,13,98,97,.,.,.,.,.,.,.
COc1ccccc1OCCCCOc1ccccc1C(C)=O,-4,15*,6.0*,11,18*,7.4*,.,0,102,98,102,102,100
CSc1nc(-c2ccccc2)nn1S(=O)(=O)c1ccccc1,96*,104,199*[activator],19,173*[activator],171*[activator],.,-2,104,105,104,103,103
CCC(C)(NC(=O)c1ccc2c(c1)OCO2)C(=O)NC1CCCCC1 (stereo unspecified),10,99,97,20,98,105,.,.,.,.,.,.,.
CC(C)(C)c1ccc(C(=O)N2CCCC2)s1,4,98,98,.,101,?,.,.,.,.,.,.,.
COc1ccc(N2CCN(C(=O)NC3CC(=O)N(c4ccc(OC)cc4)C3)CC2)cc1 (stereo unspecified),24,102,111,8,106,100,.,.,.,.,.,.,.
O=[N+]([O-])c1ccc(/C=N/n2c(COc3ccccc3)n[nH]c2=S)cc1,17,103,103,6,102,104,.,.,.,.,.,.,.
Cc1cc(C)n(-c2ncnc3sc4c(c23)CCCC4)n1,9,100,100,15,97,95,.,.,.,.,.,.,.
Cc1ccc2cc(C)c(Sc3nnnn3-c3ccccc3)nc2c1,17,119,191*[activator],4,112,106,112*,-1,109,111,114,108,126
Cc1ccc(S(=O)(=O)N(Cc2cc3cc4c(cc3[nH]c2=O)OCCO4)CC2CCCO2)cc1 (stereo unspecified),11,103,98,22,96,101,.,.,.,.,.,.,.
